# Screening data (PubChem BioAssay)
# Compounds with a hit are over-represented: about 4.5% of the library has one in this group of screens.
# aSyn UTR inh – MLPCN primary screen, SNCA 5' untranslated region; alpha-synuclein 5'UTR reporter, inhibitor activity; hit rate 0.82% among 300,000; inhibition, % (tested at 7.5 µM); in the data active means inhibition above about 60%;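 further: H4 neuroglioblastoma cells stably carrying SNCA 5'UTR luciferase fusion; 0% = DMSO wells and 100% = positive control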
# Gli-Sufu block – antagonists of Gli-Sufu signaling; Sufu-KO-LIGHT fibroblasts, Gli luciferase reporter luminescence; inhibition, % at 5 µM; hit rate 0.74% among 340,000; AID 588413;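 active means inhibition above about 55%, limit read from the data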;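 further: 0% = DMSO-treated cells and 100% = wells with medium but no cells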
# 697 NFkB inh – inhibitors of the PMA/ionomycin-induced NF-kB reporter in 697 B cells | 697 B-cell NF-kB luciferase reporter, 16 h | inhibition, % at 4 µM | hit rate 0.33% among 330,000; in the data active means inhibition above about 35%
# Jurkat NFkB inh – lowers PMA/ionomycin-induced NF-kB signal in Jurkat cells. PMA/ionomycin-induced NF-kB luciferase reporter, luminescence. inhibition, % at 4 µM. hit rate 0.53% among 330,000. AID 435003; in the data active means inhibition above about 50%
# Mdm2 MdmX PPI – disrupts the human Mdm2-MdmX interaction; SaOS-2 split-luciferase Mdm2/MdmX complementation, luminescence; hit rate 3% among 330,000; inhibition, % at 8 µM;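 active means inhibition of at least 50% at 8 µM in the primary screen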
# Target sequence (O15151 whole entry, looked up): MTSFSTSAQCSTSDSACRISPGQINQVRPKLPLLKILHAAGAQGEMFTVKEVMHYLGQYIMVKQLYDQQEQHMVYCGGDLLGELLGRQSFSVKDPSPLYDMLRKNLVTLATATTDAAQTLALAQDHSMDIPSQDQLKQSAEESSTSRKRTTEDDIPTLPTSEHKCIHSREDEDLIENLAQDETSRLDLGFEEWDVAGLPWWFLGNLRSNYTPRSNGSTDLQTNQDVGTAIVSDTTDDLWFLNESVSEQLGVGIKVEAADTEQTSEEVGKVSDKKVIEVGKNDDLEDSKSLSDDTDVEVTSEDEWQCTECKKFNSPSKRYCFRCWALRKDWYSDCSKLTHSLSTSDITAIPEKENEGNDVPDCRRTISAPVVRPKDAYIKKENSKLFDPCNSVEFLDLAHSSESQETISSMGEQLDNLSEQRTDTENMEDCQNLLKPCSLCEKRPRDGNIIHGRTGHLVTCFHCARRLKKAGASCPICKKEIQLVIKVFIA
# Target sequence (Q00987 whole entry, looked up): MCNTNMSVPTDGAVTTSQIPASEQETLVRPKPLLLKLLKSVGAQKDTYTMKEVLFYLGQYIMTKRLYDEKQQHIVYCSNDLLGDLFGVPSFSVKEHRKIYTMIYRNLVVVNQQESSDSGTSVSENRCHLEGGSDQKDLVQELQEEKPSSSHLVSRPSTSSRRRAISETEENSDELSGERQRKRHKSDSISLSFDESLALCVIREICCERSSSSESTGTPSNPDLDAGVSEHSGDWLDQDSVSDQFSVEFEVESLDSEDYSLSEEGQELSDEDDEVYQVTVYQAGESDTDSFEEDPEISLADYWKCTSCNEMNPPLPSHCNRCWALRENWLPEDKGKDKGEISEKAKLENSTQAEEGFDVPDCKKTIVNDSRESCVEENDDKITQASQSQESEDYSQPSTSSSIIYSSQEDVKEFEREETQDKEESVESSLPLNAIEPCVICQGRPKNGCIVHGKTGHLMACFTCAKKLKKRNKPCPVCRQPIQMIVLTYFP
# CSC inhib – cancer stem cell inhibition; inhibition, % at 7.5 µM; hit rate 1.1% among 300,000; cancer stem cell-like cells viability, luminescence; in the data active means inhibition above about 75%; tested in HMLE shEcad cells
# Gli-Sufu confirm – confirmation of Gli-SUFU pathway antagonists | shares compounds with Gli-Sufu block | Sufu-KO-LIGHT cells, Gli luciferase reporter, luminescence | inhibition, % at 5 µM | hit rate 40% among 2,500;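 active means mean inhibition at 5 µM reaching about 45%, limit read from the data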;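 further: plate controls were DMSO-treated cells for no effect and wells lacking cells for full effect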
# Gli cytotox – cytotoxicity counter-screen for Gli-SUFU antagonists; shares compounds with Gli-Sufu block; Sufu-KO-LIGHT cells cytotoxicity, ATP luminescence; cytotoxicity, % at 5 µM; hit rate 32% among 2,500; AID 651994;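 active means mean cytotoxicity at 5 µM above about 25%, limit read from the data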;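 further: cells exposed to compound overnight for roughly 16 to 18 hours; plate controls were DMSO wells with cells for no effect and medium without cells for full effect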
# Wnt3a cs – counter-screen for Gli-SUFU antagonists: Wnt3a reporter inhibition; shares compounds with Gli-Sufu block; hit rate 20% among 2,500; AID 651995; inhibition, % at 6.25 µM; Wnt-LIGHT cells, Wnt3a-driven luciferase reporter, luminescence;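 active means mean inhibition above about 25%, limit read from the data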
# * = called active by the depositor; . = no result shown.
SMILES,aSyn UTR inh,Gli-Sufu block,697 NFkB inh,Jurkat NFkB inh,Mdm2 MdmX PPI,CSC inhib,Gli-Sufu confirm,Gli cytotox,Wnt3a cs
Cc1ccccc1-c1nc2c(s1)CCc1onc(-c3ccc(Cl)cc3)c1-2,-5.6,-1.9,3.1,2.8,-30.4,27.9,.,.,.
CC1CN(C(=S)NC(=O)c2ccco2)CC(C)O1 (centres undefined),-10.1,1.5,-14.4,8.0,7.8,0.9,.,.,.
CC(=O)c1ccccc1-c1csc2ncnc(Sc3nnnn3C)c12,.,35.3,-78.3,-19.5,32.2,24.4,.,.,.
Cc1ccc(NC(=O)CSc2ccc3c(c2)OCCO3)c(O)c1,-22.1,73.2*,0.4,15.0,25.9,-26.4,69.3*,42.6*,51.4*
COc1cc(C(=O)OCCCN=C2NS(=O)(=O)c3ccccc32)cc(OC)c1OC,19.0,9.9,20.2,1.5,8.4,-19.9,.,.,.
Cc1ccc2nc3c(cc(S(=O)(=O)c4ccccc4)c(=N)n3Cc3ccco3)c(=O)n2c1,-39.2,50.7,-109.4,-86.1,-108.6,12.2,-0.8,14.6,-38.9
COc1c(O)cc2c(c1O)C(=O)CC(c1ccccc1)O2 (centres undefined),-102.3,.,-21.2,-29.4,-46.8,.,.,.,.
Cc1ccc(-c2c[n+](Cc3cccc(Cl)c3)c3n2CCC3)cc1,20.6,79.3*,-41.3,21.3,7.0,.,82.5*,35.8*,19.3
COc1ccc(-c2nnc3n2N=C(C)CS3)cc1,18.6,3.5,5.5,-2.0,16.0,-16.3,.,.,.
Cc1cccc(C(=O)NC2CCN(C(=O)Nc3ccccc3C)CC2)c1,2.2,66.7*,6.3,1.4,10.4,-2.9,24.2,0.4,3.5
CC1(C)COCN1C(=O)c1ccc(C#N)cc1,-8.8,51.6,6.1,-5.8,9.7,-5.5,10.0,20.5,1.8
O=C(O)Cn1nnnc1SCC(=O)Nc1ccccc1F,16.0,56.6*,5.2,1.6,-16.0,-15.8,32.5,-0.4,9.5
CSCCC(NC(=O)c1ccco1)C(=O)NCC1CCCCC1 (centres undefined),.,2.9,-5.3,4.3,8.0,.,.,.,.
O=C(CN1C(=O)COc2ccc(S(=O)(=O)N3CCCCC3)cc21)NCc1ccc(Cl)cc1,7.2,59.4*,-2.4,31.9,34.7,-8.9,7.9,25.1*,-28.6
O=C(CSc1nc(=O)n2cc(Cl)ccc2n1)Nc1cccc2ccccc12,-24.1,90.8*,9.1,13.2,-14.9,.,16.7,9.3,4.5
O=C(NCCc1ccco1)C(=O)NCC1OCCCN1S(=O)(=O)c1ccc(F)cc1 (centres undefined),17.5,-15.3,-7.3,-11.2,-0.1,0.6,.,.,.
Cc1ccc(S(=O)(=O)n2c(N)nc3ccccc32)cc1,9.2,8.9,0.0,-2.0,18.7,-2.7,.,.,.
Cc1cc(OCC(=O)N2CCC(C(=O)O)CC2)c2c(C)c(C)c(=O)oc2c1,4.8,-1.6,18.8,8.3,-2.3,-10.0,.,.,.
Cc1ccc(-c2nc3c(c(=O)c4ccccc4n3C)c(=O)n2-c2ccc(F)cc2)cc1,-20.4,-6.7,5.4,-1.5,13.7,-4.0,.,.,.
C[C@H](NC(=O)C1CCN(S(=O)(=O)c2ccccc2)CC1)C(=O)NCc1ccc(Cl)cc1Cl,11.9,17.9,-18.6,11.7,3.1,-4.3,.,.,.
CC(C)CC(=O)N=C1SC2CS(=O)(=O)CC2N1Cc1ccccc1Cl (centres undefined),5.0,2.3,-13.6,8.8,5.4,4.3,.,.,.
O=C(CCN1C(=O)/C(=C/c2ccc(F)cc2)SC1=S)NC1CCS(=O)(=O)C1 (centres undefined),-5.6,3.4,-20.7,0.2,-15.9,16.1,.,.,.
COc1cccc(-c2ccc(SCC(=O)c3ccccc3)nn2)c1,-29.1,55.3*,-12.0,2.4,-11.4,-5.0,22.1,12.1,-70.5
COc1ccc(CC2C(=O)NC(C)C(=O)N(C)C3Cc4ccc(cc4)Oc4cc(ccc4O)CC(C(=O)NC(C)C(=O)NC(C)C(=O)N2C)N(C)C3=O)cc1 (centres undefined),.,91.4*,.,.,.,.,95.9*,89.7*,103.9*
C[C@@H]1[C@H]2[C@@H](O[C@@H]3O[C@H](CO)[C@@H](O)[C@H](O)[C@H]3O)OC=C(C(=O)O)[C@H]2C[C@@H]1O,23.4,10.0,9.6,0.4,9.2,-5.3,.,.,.
SMILES,aSyn UTR inh,Gli-Sufu block,697 NFkB inh,Jurkat NFkB inh,Mdm2 MdmX PPI,CSC inhib,Gli-Sufu confirm,Gli cytotox,Wnt3a cs
COc1cccc(C2Nc3ccccc3C(=O)N2c2ccc(F)cc2)c1O (centres undefined),-98.7,-51.0,-55.2,-57.9,-13.5,-4.2,.,.,.
O=C(c1cccc(S(=O)(=O)N2CCc3ccccc32)c1)N1CCOCC1,.,0.9,14.2,3.1,14.1,4.8,.,.,.
CCCCn1c(NCc2ccccc2NS(=O)(=O)c2ccc(C)cc2)nc2ccccc21,22.8,9.0,8.1,6.3,20.4,21.3,.,.,.
CCC1CCCCN1S(=O)(=O)c1ccc(NC(=O)c2ccncc2)cc1 (centres undefined),-26.7,58.4*,-31.9,24.9,14.1,0.3,36.9,40.6*,-11.2
CCOc1ccc(-c2c(C(=O)N/N=C/c3ccsc3)nnn2-c2nonc2N)cc1,29.8,3.2,10.9,7.8,-6.0,-2.6,.,.,.
C/C(=N\NC(=O)C(=O)Nc1ccc(C)c(Cl)c1)c1ccncc1,14.4,62.0*,24.8,9.8,6.0,-11.4,62.1*,32.2*,24.3
Cc1ccc(N(CC(=O)NC2CCCCC2)S(=O)(=O)c2c(C)noc2C)cc1,24.3,50.2,0.7,-4.2,9.2,-2.3,14.2,17.5,-35.4
COC(=O)CNC(=O)C(C)NC(=O)OCc1ccccc1 (centres undefined),7.1,98.7*,-5.2,8.7,-5.4,-7.4,33.7,3.7,-2.1
C/C(CC(=O)Nc1ccccn1)=N\NC(=O)C(=O)Nc1ccccc1C,-9.1,56.0*,14.2,9.2,6.6,-15.9,20.3,-0.9,3.2
CCCc1n[nH]c2c1C(=O)C(C(=O)OC)C(C)(C)C2 (centres undefined),-12.5,9.6,2.6,1.2,40.6,-13.4,.,.,.
O=C(Cc1ccccc1F)Nc1nc2ccccc2[nH]1,-20.0,66.6*,-31.8,-22.5,-43.7,4.1,12.0,8.2,-34.3
CCOC(=O)C1CCCN(c2ncnc3c2cnn3-c2cccc(C)c2)C1 (centres undefined),-20.4,-12.3,-72.0,-1.5,1.7,-8.9,.,.,.
CCCN(CC(=O)Nc1ccccc1C)C(=O)c1ccc2c(c1)S(=O)(=O)N=C1CCCCCN12,.,-6.7,18.5,2.8,2.5,-11.8,.,.,.
COc1ccc(C(c2c(C)[nH]n(C(N)=S)c2=O)C(C#N)C#N)cc1 (centres undefined),.,-1.9,-10.9,-3.0,-6.0,2.6,.,.,.
Cc1cc(C)c(NC(=O)CSc2nc3ccc(NC(=O)CSc4nnnn4Cc4ccccc4)cc3s2)c(C)c1,23.4,-0.1,-4.6,0.2,36.5,-2.5,.,.,.
NCCc1nnc(SCc2ccc(F)cc2)o1,8.5,67.9*,17.0,-16.9,-3.1,1.8,8.1,4.9,1.6
